In the library only some 2% were active in any assay of this set; here they are far more common.
Jurkat NFkB inh – inhibitors of the PMA/ionomycin-induced NF-kB reporter in Jurkat cells; PMA/ionomycin-induced NF-kB luciferase reporter, luminescence; inhibition, % at 4 µM; hit rate 0.53% among 330,000; AID 435003; in the data active = inhibition above about 50%
Gli-Sufu antag – Gli-Sufu pathway antagonism; Sufu-KO-LIGHT fibroblasts, Gli luciferase reporter luminescence; inhibition, % at 5 µM; hit rate 0.74% among 340,000;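 active = inhibition above about 55%, limit read from the data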;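 note: 0% = DMSO-treated cells and 100% = wells with medium but no cells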
697 NFkB inh – inhibitors of the PMA/ionomycin-induced NF-kB reporter in 697 B cells; 697 B-cell NF-kB luciferase reporter, 16 h; inhibition, % at 4 µM; hit rate 0.33% among 330,000; AID 435022; in the data active = inhibition above about 35%
COUP-TFII inh – NR2F2 (human) inhibition, primary screen; inhibition, % at 8.6 µM; AID 686940; HEK293T NGFI-A luciferase reporter, luminescence; hit rate 0.7% among 370,000;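 active = inhibition above a per-plate cutoff, mean inhibition of test wells between control levels plus 3 SD, cut at about 38% in these data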;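 note: cells cotransfected with COUP-TFII expression vector driving the NGFI-A reporter; 0% = median of COUP-TF2 test wells and 100% = reporter-only cells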
GalR3 antagonist – blocks the human galanin receptor 3 | AID 651719 | hit rate 0.44% among 360,000 | O60755 | inhibition, % at 3 µM | HEK293 GalR3-CNG cAMP membrane potential fluorescence; galR3 body fused to GalR1 C-terminus;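 active = inhibition above the screen-wide average plus 3 SD, cut at about 13% in these data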;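 note: forskolin and galanin both at EC90 stimulate the cells; cAMP rise reported by CNG channel membrane potential dye signal; 0% = forskolin plus galanin with DMSO and 100% = forskolin alone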
Target sequence (O60755 1-299 limits assumed): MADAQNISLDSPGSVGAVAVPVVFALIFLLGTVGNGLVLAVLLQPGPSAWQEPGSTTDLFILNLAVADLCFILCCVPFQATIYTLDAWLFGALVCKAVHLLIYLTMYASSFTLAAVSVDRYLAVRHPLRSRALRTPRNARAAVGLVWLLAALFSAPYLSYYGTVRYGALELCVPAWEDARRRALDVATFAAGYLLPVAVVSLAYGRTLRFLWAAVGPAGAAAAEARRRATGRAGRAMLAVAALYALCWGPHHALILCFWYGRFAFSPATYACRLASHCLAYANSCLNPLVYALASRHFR
Jurkat NFkB conf – inhibitors of the PMA/ionomycin-induced NF-kB reporter in Jurkat cells, retest | Jurkat NF-kB luciferase, 16 h | hit rate 27% among 2,700 | shares compounds with Jurkat NFkB inh | AID 435020 | inhibition, % at 4 µM;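 active = inhibition reaching about 45% at 4 µM in either replicate, limit read from the data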;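 note: plate controls were PMA/ionomycin stimulated DMSO wells for no effect and unstimulated DMSO wells for full effect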
Active calls of the source: *; x = not tested or not shown.

SMILES | Jurkat NFkB inh | Gli-Sufu antag | 697 NFkB inh | COUP-TFII inh | GalR3 antagonist | Jurkat NFkB conf
O=C(c1ccccc1)c1cc([N+](=O)[O-])ccc1N1CCCC1 | 9.6 | -3.5 | -15.3 | 9.1 | -4.2 | x
Cc1ccc(S(=O)(=O)N2CCC(C(=O)NCc3cccs3)CC2)cc1 | x | x | x | 3.7 | x | x
COc1cccc(/C=N/Nc2nnc3c(n2)[nH]c2ccccc23)c1OC | -24.5 | -21.7 | -25.8 | -19.3 | -0.6 | x
CCCCN1/C(=C/c2cccc[n+]2C)Sc2cc(NC(C)=O)ccc21 | -8.7 | 10.1 | 5.8 | -5.8 | -8.8 | x
Cc1ccc(-c2cc(C(F)F)n3ncc(C(=O)N4CCc5ccccc54)c3n2)cc1 | 61.0* | 29.9 | -46.1 | -7.1 | -5.6 | 46.8*
O=C(OCCN1C(=O)c2cccc3c(N4CCOCC4)ccc(c23)C1=O)c1ccc(Cl)cc1 | 64.3* | -8.2 | -55.7 | -14.2 | 0.4 | 37.4
COCCCNC(=O)C[C@H]1C[C@@]2(C(=O)OC)C(=C[C@H](COCc3ccccc3)O[C@@H]2C)N(Cc2ccco2)C1=O | x | x | x | -26.5 | x | x
O=C(NNC(=O)C12CC3CC(CC(C3)C1)C2)c1ccccc1O | -0.8 | -0.6 | 9.9 | -21.6 | -5.8 | x
Cn1c(=O)c2c(SCC(=O)Nc3ccccc3F)nc(C3CC3)nc2n(C)c1=O | 1.1 | 13.7 | -21.4 | -6.0 | 2.9 | x
COc1ccccc1NC(=O)c1nc[nH]c1C(=O)Nc1ccccc1OC | 51.1* | 7.7 | -12.9 | 0.8 | -2.2 | 9.7
CCN(CC)CCCNC(=O)CC1Oc2ccccc2NC1=O (stereo not given) | x | x | x | 20.1 | x | x
CN(C)S(=O)(=O)c1cccc(C(=O)N/N=C\c2ccccc2[N+](=O)[O-])c1 | x | x | x | -44.7 | x | x
c1ccc(-c2noc(-c3ccc4ccccc4c3)n2)nc1 | 54.3* | 61.9* | 11.7 | x | x | 77.0*
CCC(=O)N1CCc2cc(S(=O)(=O)CCC(=O)Nc3ccc(CC)cc3)ccc21 | 0.1 | 4.5 | 0.4 | -3.6 | -0.3 | x
Cc1cccc(C(=O)N[C@H](C(=O)Nc2nc3ccccc3[nH]2)C(C)C)c1 | 60.1* | 37.8 | -9.8 | -44.7 | -3.1 | 37.3
O=C(Nc1cccc(S(=O)(=O)N2CCCCC2)c1)c1ccccc1NS(=O)(=O)c1ccc(F)cc1 | 14.9 | -24.5 | -23.3 | 13.0 | -5.5 | x
CC(=O)N1CCCN(S(=O)(=O)c2ccc3c(c2)n(C)c(=O)c(=O)n3C)CC1 | x | x | x | -29.5 | x | x
CC(C)(C)c1ccc(S(=O)(=O)N2CCC(C(=O)N3CCN(C4CCCCC4)CC3)CC2)cc1 | x | x | x | -8.0 | x | x
C#Cc1ccc([C@@H]2C=C(C(=O)N3CCN(Cc4ccccc4)CC3)O[C@H](OCCCCO)C2)cc1 | 80.1* | x | -17.6 | x | x | 42.8
O=C(Nc1ccc(S(=O)(=O)N2CCOCC2)cc1)c1ccc(CN2CCc3ccccc3C2)cc1 | 76.6* | -10.9 | 30.5 | x | x | 74.2*
O=C(CCN1C(=O)C2C3C=CC(C3)C2C1=O)N1CCN(c2ccccn2)CC1 (stereo not given) | 7.9 | 3.1 | 6.3 | -3.0 | -2.6 | x
Nc1ccc2oc(-c3cccc(Br)c3)nc2c1 | -177.2 | -75.1 | -182.1 | x | x | -38.5
O=C(Nc1ccc2c(c1)OCCO2)c1cccc(Br)c1 | -174.1 | -77.6 | -55.5 | -32.1 | -3.0 | -101.2
Cc1ccc(C(=O)c2cc([N+](=O)[O-])ccc2N2CCOCC2)c(C)c1 | 55.0* | 47.1 | 21.6 | -72.1 | -8.8 | 49.9*
COc1cccc(-c2noc(-c3cccs3)n2)c1 | -151.6 | -70.1 | -248.6 | -42.6 | 0.1 | -123.0
SMILES | Jurkat NFkB inh | Gli-Sufu antag | 697 NFkB inh | COUP-TFII inh | GalR3 antagonist | Jurkat NFkB conf
Cc1ccc(S(=O)(=O)N2CCCCC2)cc1NC(=O)Cc1c[nH]c2ccccc12 | 65.7* | 0.6 | -78.5 | 9.6 | -1.9 | 20.8
Cn1c(N)c(C(=O)Nc2ccc3ccccc3c2)sc1=S | -163.5 | -73.2 | -111.8 | -56.0 | -6.0 | -26.1
COc1cc(C(=O)COC(=O)c2c(C)noc2C)cc(OC)c1OC | -162.6 | 6.3 | 22.7 | -10.7 | -2.3 | 3.8
Cc1nn(-c2ccccc2)c(C)c1/C=N/NC(=O)c1cc(-c2ccc(Br)s2)[nH]n1 | 62.0* | 1.6 | -18.9 | 5.3 | -0.8 | 28.1
Cc1ccc(NC(=O)c2scc3c2CCCC3)cc1 | -231.3 | -25.6 | -226.3 | -26.8 | 1.0 | -122.0
S=c1[nH]nc(-c2cc(-c3ccccc3)n[nH]2)n1N=Cc1cccc(OCc2ccccc2)c1 | x | x | x | -32.5 | x | x
O=C(OCC1OC2C(Oc3nc(=O)ccn32)C1O)c1ccccc1 (stereo not given) | 3.4 | 0.6 | -12.4 | -6.1 | -1.3 | x
C=CCOC(=O)C(CO)NC(=O)CCCC(=O)O (stereo not given) | x | x | x | -24.6 | x | x
CCn1c(SCc2c(Cl)cccc2Cl)nc2nc3c(cc2c1=O)CCCC3 | 55.0* | 18.6 | -1.3 | 15.5 | 0.9 | 18.2

Source: PubChem
